Results filed as inconclusive are left out. The source made the active and inactive calls. Unless noted, calls come from the whole dose curve; as a rule, active = well fitted curve in the direction sought with a large enough effect in the repeat runs; inconclusive = weak or mixed curves; inactive = no such curve, though single readings can be large; an effect the other way counts as inactive or inconclusive.

Test [1] in a line: qHTS assay for small molecule agonists of the p53 signaling pathway (AID 651631; calls by dose curve; note: nearly all actives have a fitted effect of over 15% in size). The essentials: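 HCT-116 cells carrying a beta-lactamase reporter under p53 response elements were dosed with compound for 16 h at 37 °C. LiveBLAzer B/G FRET substrate was then added for 2 h at room temperature, and fluorescence intensity was read to detect pathway agonism.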
A short description of test [2]: qHTS assay for small molecules that induce genotoxicity in human embryonic kidney cells expressing luciferase-tagged ATAD5 (AID 651632). Note: nearly all actives have a fitted effect of over 15% in size. The essentials: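 Reporter cells (HEK293T) express luciferase-tagged ATAD5, a protein that accumulates after DNA damage. Treat 16 hr at 37C/5% CO2, add Amplite, wait 30 min at RT, and read luminescence.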
(qHTS replaces the single test concentration by a dilution series.)

The nature of test [3]: qHTS assay for small molecule agonists of the p53 signaling pathway - cell viability (AID 651633; calls by dose curve;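 note: p53RE-bla HCT reporter cells with a stable beta-lactamase p53 reporter; series mostly up to about 83 µM; nearly all actives have a fitted effect of over 30% in size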). Put shortly:
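p53RE-bla cells were treated with compound for 16 hours at 37 C. Cytotoxicity was then measured as CellTiter-Glo luminescence after 30 min at room temperature.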

Test [4] is described as follows: qHTS assay for small molecules that induce genotoxicity in human embryonic kidney cells expressing luciferase-tagged ATAD5 - cell viability (AID 651634; calls by dose curve; note: nearly all actives have a fitted effect of over 25% in size). Put shortly: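 Seeding of 2,000 HEK293T ATAD5-luciferase cells per well preceded pin-tool compound transfer. Plates sat 15.5 hr at 37C under 5% CO2, then fluorescence was read after 30 min with CellTiter-Fluor.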

Test [5] is described as follows: qHTS assay for small molecule disruptors of the mitochondrial membrane potential - cell viability (AID 720634; calls by dose curve;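 note: human HepG2 liver cancer cells; series mostly up to about 83 µM; nearly all actives have a fitted effect of over 20% in size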). Put shortly: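 Measuring cytotoxicity alongside mitochondrial potential, the screen quantified ATP by luminescence in HepG2 cells after 1 hr compound incubation and a 30 min room-temperature CellTiter-Glo step.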
A short description of test [6]: qHTS assay for small molecule disruptors of the mitochondrial membrane potential (AID 720635). Note: potency is the fitted concentration of half-maximal effect. Put shortly:
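HepG2 cells exposed to compound 1 hr at 37C, then Mito-MPS dye 30 min. Ratio read of aggregate (540/590 nm) versus monomer (490/535 nm) fluorescence.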

Test [7] is described as follows: qHTS assay to test for compound auto fluorescence at 590 nm (red) in HepG2 cells (AID 720674). Put shortly: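 Fluorescence at 590 nm emission following 540 nm excitation was recorded from HepG2 wells one hour after compound transfer, with DMSO-only wells as vehicle and Rose Bengal sodium equivalency as the scale.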
A short description of test [8]: qHTS assay to test for compound auto fluorescence at 460 nm (blue) in HEK293 cells (AID 720678). The essentials:
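HEK293, 2,000 cells/well, 10% dialyzed FBS; attach 4-5 hr 37C; pin compound or DMSO; o/n 37C/5% CO2; fluorescence 405/460 nm; triamterene-equivalent units.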

Test [9] in a line: qHTS assay to test for compound auto fluorescence at 590 nm (red) in HEK293 cells (AID 720679). The essentials:
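Intensity at 540nm excitation and 590nm emission is reported as Rose Bengal sodium-equivalent autofluorescence. Measurements followed overnight exposure (37C, 5% CO2) of HEK293 cells, 2,000 per well, to 23 nL compound.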

Test [10] is described as follows: qHTS assay to test for compound auto fluorescence at 535 nm (green) in HEK293 cells (AID 720680).
A short description of test [11]: qHTS assay to test for compound auto fluorescence at 460 nm (blue) in HEK293 cell free culture (AID 720681). The essentials:
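Compounds were added to cell-free DMEM with 10% FBS and fluorescence read directly. The blue channel used 405 nm excitation and 460 nm emission, with triamterene as the reference fluorophore.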

The nature of test [12]: qHTS assay to test for compound auto fluorescence at 535 nm (green) in HEK293 cell free culture (AID 720682). The essentials: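 Green-label autofluorescence (485 nm excitation, 535 nm emission) measured on compound added to cell-free culture medium (DMEM, 10% FBS). Output is expressed relative to fluorescein.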
Test [13] in a line: qHTS assay to test for compound auto fluorescence at 590 nm (red) in HEK293 cell free culture (AID 720683). Put shortly: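 Cell-free wells of DMEM with 10% FBS received compound, and intrinsic fluorescence was read at excitation/emission 540/590 nm. Values expressed as equivalence to Rose Bengal sodium.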
Test [14] is described as follows: qHTS assay to test for compound auto fluorescence at 590 nm (red) in HepG2 cell free culture (AID 720684). The essentials: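 Compound was pinned into wells holding MEM with 10% FBS and no cells, and red fluorescence was read at Ex/Em 540/590 nm. Signal is expressed as auto fluorescence equivalency relative to Rose Bengal sodium.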
A short description of test [15]: qHTS assay to test for compound auto fluorescence at 460 nm (blue) in HepG2 cell free culture (AID 720685). Put shortly: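 Compound (23 nL) or DMSO pinned into cell-free MEM with 10% FBS; blue fluorescence read at 405/460 nm excitation/emission, expressed as auto-fluorescence equivalency to triamterene.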
Test [16] is described as follows: qHTS assay to test for compound auto fluorescence at 535 nm (green) in HepG2 cell free culture (AID 720686).
A short description of test [17]: qHTS assay to test for compound auto fluorescence at 460 nm (blue) in HepG2 cells (AID 720687). The essentials:
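HepG2 cells in MEM with 10% FBS, attached overnight at 37 C, were exposed to compound or DMSO for 1 hr at 37 C, 5% CO2. Blue fluorescence was read at 405/460 nm, with triamterene as reference fluorophore.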

In test [18] the target is Glucocorticoid receptor (Homo sapiens) (UniProt P04150). Briefly: qHTS assay to identify small molecule agonists of the glucocorticoid receptor (GR) signaling pathway (AID 720691; active = well fitted activation curve with a large enough effect in the signal ratio in the repeat runs, not every such curve was filed as active; the % refers to the signal ratio). Put shortly: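 Reporter read-out: fluorescence intensity following 2 h room-temperature LiveBLAzer B/G FRET substrate loading. Prior step: GR-bla HeLa cells held 4 h, then treated 18 h at 37 C.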
Glucocorticoid receptor (Homo sapiens), sequence (P04150 whole entry, looked up): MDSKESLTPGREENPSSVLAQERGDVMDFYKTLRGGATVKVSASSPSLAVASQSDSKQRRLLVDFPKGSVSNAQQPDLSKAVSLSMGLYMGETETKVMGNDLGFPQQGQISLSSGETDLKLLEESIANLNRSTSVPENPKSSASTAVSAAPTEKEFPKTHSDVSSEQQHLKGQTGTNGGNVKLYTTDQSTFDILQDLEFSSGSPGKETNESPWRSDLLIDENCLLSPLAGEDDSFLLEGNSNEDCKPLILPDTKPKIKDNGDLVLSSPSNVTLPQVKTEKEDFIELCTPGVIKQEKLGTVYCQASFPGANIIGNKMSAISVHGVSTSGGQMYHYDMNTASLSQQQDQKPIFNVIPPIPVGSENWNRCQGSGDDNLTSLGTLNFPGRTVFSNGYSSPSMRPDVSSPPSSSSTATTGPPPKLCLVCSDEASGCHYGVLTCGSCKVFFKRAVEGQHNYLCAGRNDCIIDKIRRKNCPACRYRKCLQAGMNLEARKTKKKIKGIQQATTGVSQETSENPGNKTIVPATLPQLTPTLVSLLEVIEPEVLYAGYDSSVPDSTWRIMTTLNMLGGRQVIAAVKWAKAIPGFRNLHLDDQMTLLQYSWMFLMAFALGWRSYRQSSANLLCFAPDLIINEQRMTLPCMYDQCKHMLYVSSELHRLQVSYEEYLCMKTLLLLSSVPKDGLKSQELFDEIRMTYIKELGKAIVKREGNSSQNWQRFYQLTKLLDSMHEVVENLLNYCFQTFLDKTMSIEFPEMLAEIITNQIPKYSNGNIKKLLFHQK

The target is the same in test [19]. Briefly: qHTS assay to identify small molecule antagonists of the glucocorticoid receptor (GR) signaling pathway (AID 720692; active = well fitted inhibition curve with a large enough effect in the signal ratio in the repeat runs, not every such curve was filed as active; the % refers to the signal ratio). Put shortly: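 Dexamethasone (5 nM final) stimulated a stably integrated GRE-beta-lactamase reporter in HeLa cells during 18 h co-incubation with compounds; signal was quantified as fluorescence intensity of B/G FRET substrate after 2 h.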

The nature of test [20]: qHTS assay to test for compound auto fluorescence at 535 nm (green) in HepG2 cells (AID 720675).

As to `NC(=O)CF`, the Potency result in test [1], in test [2], in test [3], in [4], in test [5] and in test [6] was “inactive” each time. Further, the Potency entry in test [18] and in [19] was “inactive” throughout. The molecule was classed as inactive in test [7], in test [8], in test [9], in test [10], in test [11] and in [12]. For the same molecule, the molecule was called inactive in [13], in [14], in [15], in test [16] and in test [17].
Consider `OCCCl`, for which the Potency entry in test [1], in test [2], in [3], in [4], in test [5] and in [6] was “inactive” each time. In addition, the Potency entry in test [18] and in [19] was “inactive” throughout. For the same molecule, the molecule was called inactive in [7], in [20], in [8], in [9], in test [10] and in test [11]. The call in [12], in [13], in test [14], in test [15], in test [16] and in [17] was inactive.
For `COc1cc(C[C@@H](C)N)c(OC)cc1Br`, the Potency result in test [1], in test [2], in test [3], in [4] and in test [5] was “inactive” each time. Moreover, the outcome in [7], in test [20], in test [8], in [9], in test [10] and in test [11] was inactive. Further, the outcome in test [12], in test [13], in [14], in [15], in test [16] and in [17] was inactive.
Turning to `C1CS1`, the Potency entry in test [1], in [2], in test [3], in test [4] and in test [5] was “inactive” in each case. Also, the call in test [7], in [20], in test [8], in [9], in [10] and in [11] was inactive. Besides, the call in [12], in [13], in test [14], in test [15], in test [16] and in test [17] was inactive.
On to `CCN(C(C)=O)c1cccc(-c2ccnc3c(C#N)cnn23)c1`, for which the Potency result in [1], in [2], in [3], in test [4] and in test [5] was “inactive” throughout. In addition, the outcome in test [7], in [20], in test [8], in [9], in test [10] and in test [11] was inactive. The molecule was called inactive in [12], in [13], in test [14], in test [15], in test [16] and in test [17].
As to `Cc1nnc(-c2ccccc2)c(=O)n1N`, the Potency result in test [1], in test [2], in [3], in test [4], in test [5] and in test [6] was “inactive” throughout. In addition, the Potency result in test [18] and in test [19] was “inactive” each time. For the same molecule, the call in [7], in test [20], in [8], in test [9], in test [10] and in test [11] was inactive. Also, the molecule was classed as inactive in test [12], in [13], in test [14], in test [15], in test [16] and in [17].
For `CCCN(CCC)c1c([N+](=O)[O-])cc(C(C)C)cc1[N+](=O)[O-]`, the Potency entry in test [1], in test [2], in test [3] and in test [4] was “inactive” each time. In addition, the Potency in test [6] was 12.2 µM (active). Also, the result in test [7], in [20], in [8], in test [9], in test [10] and in test [11] was inactive. For the same molecule, the molecule was classed as inactive in test [12], in [13], in test [14], in [15], in test [16] and in [17].
With `CCCN(CCC)C(=O)Cc1c(-c2ccc(Cl)cc2)nc2ccc(Cl)cn12`, the Potency result in test [1], in test [2], in test [3] and in [4] was “inactive” throughout. Also, the molecule was classed as inactive in test [7], in [8], in [9], in test [10], in test [11] and in test [12]. Moreover, the molecule was called inactive in [14], in test [15], in test [16] and in [17].

Values taken from PubChem BioAssay (Tox21).
